Structures are written as SMILES. Records with an inconclusive call do not appear. Entries that show only a call come without a potency. Activity calls are given as the source filed them. Calls come from the whole dose curve; as a rule, active = well fitted inhibition curve with a large enough effect; inconclusive = small, poorly fitted or top-dose-only effect; inactive = flat fitted curve, though single readings scatter.
Potency is the fitted concentration of half-maximal effect.

For this experiment, the system named is CP203. The experiment is described as follows: qHTS profiling for inhibitors of Plasmodium falciparum proliferation (AID 504749). Note: nearly all actives have a fitted effect of over 60% in size. Conditions: P. falciparum in erythrocytes, SYBR Green DNA, 72 h; series mostly up to 28.7 µM. The text has this: NIH National Institute of Allergy and Infectious Diseases [NIAID] NIH Chemical Genomics Center [NCGC] MLPCN Grant: None Assay Provider: Xinzhuan Su, NIAID NCGC Assay Overview: Plasmodium falciparum is a virulent malarial parasite that kills 1-2 million people worldwide each year. Transmitted by mosquitoes, the sporozoite form of the parasite enters the blood stream to infect hepatocytes, where they become merozoites that infect red blood cells (erythrocytes). Within erythrocytes, merozoites begin a […] cycle of growth and division, after which the parasite is released to infect new red blood cells. Gametocytes, which form within erythrocytes as well, circulate in the bloodstream and are ingested by the mosquito, thereby completing the life cycle. To profile malarial isolates for differential chemical responses and to identify inhibitors of malarial growth, an assay that measures P. falciparum growth and replication within erythrocytes was employed. This assay uses a DNA binding fluorescent dye (SYBR Green) to detect parasite DNA following cell lysis. Because mature erythrocytes lack DNA, only Plasmodium-derived DNA is detected.
NCGC Assay Protocol Summary: The SYBR Green viability assay was adapted from a method described previously (Plouffe et al., 2008). For screening 3 ul culture medium was dispensed into 1536 well black clear bottom plates (Aurora Biotechnologies) using a Multidrop Combi (Thermo Fisher Scientific Inc.), 23 nL compounds in DMSO were added by a pin tool (Kalypsys), and 5 ul of erythrocytes infected with P. falciparum (0.3% parasitemia, 2.5% hematocrit final concentration) were added. The plates were incubated at 37 C in a humidified incubator in 5% CO2 for 72 h, and 2 ul lysis buffer (20 mM Tris HCl, 10 mM EDTA, 0.16% saponin, 1.6% triton X, 10X SYBR Green I supplied as 10,000X […] by Invitrogen) was added to each well. The plates were mixed for 25 sec with gentle shaking and incubated overnight at room temperature in the dark. The following morning, fluorescence intensity at 485(14) nm excitation and 535(25) nm emission wavelengths was measured on an EnVision (Perkin Elmer) plate reader. Plate reads were normalized relative to the control inhibitor (0.29 uM artemisinin) and vehicle (DMSO) wells present on each plate and then corrected by an algorithm using vehicle-only control plates at the beginning and end of the compound plate stack.
A general note: Quantitative high-throughput screening tests each substance at several concentrations.
For the compound `O=C(O)c1ccc2[nH]cc(CCCCN3CC=C(c4ccccc4)CC3)c2c1`, the Potency entry is “inactive”.

In the case of `Clc1ccc(COC(Cn2ccnc2)c2ccc(Cl)cc2Cl)cc1` (stereo not given), the Potency was 4.26 µM (active).

As to `CCOP(=S)(OCC)Oc1cc(C)nc(C(C)C)n1`, the Potency result is “inactive”. Turning to `CCC1(C2=NCCN2)Cc2ccccc2O1` (stereo not given), the Potency is 10.7 µM (active).

Turning to `CC1NCCOC1c1ccccc1` (stereo not given), the Potency result is “inactive”. As to `CC1OC(C)OC(C)O1` (stereo not given), the Potency entry is “inactive”. Then `NN=C(N)N`, with “inactive”; and `CC[N+](CC)(CC)CC`, with “inactive”. Take `NCC(O)c1ccc(O)cc1` (stereo not given): the Potency result is “inactive”. With `C=C1CC[C@@]2(O)[C@H]3Cc4ccc(O)c5c4[C@@]2(CCN3CC2CC2)[C@H]1O5` the entry was “inactive”; with `CC(C)(C)CC(C)(C)c1ccc(O)cc1`, “inactive”. As to `Cn1c(CCCC(=O)O)nc2cc(N(CCCl)CCCl)ccc21`, the Potency result was “inactive”. With `CC(=O)Nc1cc([As](=O)(O)O)ccc1O` the entry was “inactive”; with `CC[N+]1(C)CCCC(OC(=O)C(O)(c2ccccc2)c2ccccc2)C1` (stereo not given), “inactive”; with `CC(=O)[C@H]1CC[C@H]2[C@@H]3CC[C@H]4C[C@H](O)CC[C@]4(C)[C@H]3C(=O)C[C@]12C`, “inactive”. Take `CCCC(C)(COC(N)=O)COC(=O)NC(C)C` (stereo not given): the Potency result is “inactive”. With `CN1C(=S)CN=C(c2ccccc2)c2cc(Cl)ccc21`, the Potency entry was “inactive”. For the compound `c1ccc(C2CC2)c(OCC2=NCCN2)c1`, the Potency entry is “inactive”. On to `O=C(NC(O)C(Cl)(Cl)Cl)NC(O)C(Cl)(Cl)Cl` (stereo not given), for which the Potency result is “inactive”. In the case of `NCC(CC(=O)O)c1ccc(Cl)cc1` (stereo not given), the Potency result is “inactive”. In the case of `CCN(C(C)=O)c1cccc(-c2ccnc3c(C#N)cnn23)c1`, the Potency entry is “inactive”.

On to `Oc1cccc2cccnc12`, for which the Potency entry is “inactive”. As for `C[C@]12C/C(=C/O)C(=O)C[C@@H]1CC[C@@H]1[C@@H]2CC[C@@]2(C)[C@H]1CC[C@]2(C)O`, the Potency entry was “inactive”. `O=C1NCN(c2ccccc2)C12CCN(CC1COc3ccccc3O1)CC2` (stereo not given): the Potency result was “inactive”.

As for `Oc1ccccc1-c1ccccc1`, the Potency entry was “inactive”. Consider `C=C(C)[C@H]1Cc2c(ccc3c2O[C@@H]2COc4cc(OC)c(OC)cc4[C@@H]2C3=O)O1`, for which the Potency entry is “inactive”. As for `N#CC(C#N)=Cc1ccc(O)c(O)c1`, the Potency entry is “inactive”. Turning to `NP(N)(=O)NC(=O)c1ccc(F)cc1`, the Potency entry is “inactive”.

`CCN(CC)CCOC(=O)C(O)(c1ccccc1)c1ccccc1`: the Potency entry is “inactive”. Then `Oc1cc(Cl)ccc1Oc1ccc(Cl)cc1Cl`, with 15.1 µM (active); and `CCCC1CCCCN1` (stereo not given), with “inactive”. In the case of `COc1ccc(C(=O)c2c(C)n(CCN3CCOCC3)c3ccccc23)cc1`, the Potency entry was “inactive”. As to `Fc1ccc(C(OCCN2CCN(CCCc3ccccc3)CC2)c2ccc(F)cc2)cc1`, the Potency was 12 µM (active).

Turning to `CC(=O)[C@H]1CC[C@H]2[C@@H]3CC[C@H]4C[C@](C)(O)CC[C@]4(C)[C@H]3CC[C@]12C`, the Potency entry is “inactive”. Regarding `OCCOc1ccccc1`, the Potency result is “inactive”.

With `CN(C)CCc1ccc(O)cc1`, the Potency entry is “inactive”. For the compound `CC(C)CC(N(C)C)C1(c2ccc(Cl)cc2)CCC1` (stereo not given), the Potency entry is “inactive”. On to `CCCN1CCC[C@@H]2Cc3[nH]ncc3C[C@H]21`, for which the Potency result was “inactive”. For `CC(C)=CC1C(C(=O)OCc2cccc(Oc3ccccc3)c2)C1(C)C` (stereo not given), the Potency entry is “inactive”.

`NCC1(CC(=O)O)CCCCC1`: the Potency entry is “inactive”.

Values taken from PubChem BioAssay (NCATS).
